“And” between values parts separate entries of the source, which are not always exact repeats. Equal values may be shown once. Screen size: about 5,500 compounds; about 2,000 (36%) were called active. Inconclusive results (about 18%) are left out. No stated cut-off is given here; in the data, active means normalized growth mostly below about 0.91 (no sharp cut-off); inconclusive means no clear call, values can overlap the other calls; inactive means mostly above about 0.92. Some of the results follow.
Experiment: chemical genetic growth profiling, strain panel (AID 1159580);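 further: tested at 20 µM; growth read once vehicle control cultures reached saturation at 30 °C; 1 = growth at the plate median or of vehicle wells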
Settings: S. cerevisiae deletion strains, growth OD

Measured: normalized growth

C=C1C2CC[C@@]3(C)[C@H](c4ccoc4)OC(=O)C[C@]13O[C@H]1CC(O)C(C)(C)C(CC(=O)OC)[C@@]21C (stereo not given in full)
inactive: locus YAL021C, strain ccr4, stronger effect = lower value 0.962 | locus YAL026C, strain drs2, stronger effect = lower value 0.934 | locus YAL030W, strain snc1, stronger effect = lower value 0.949 | locus YBL061C, strain skt5, stronger effect = lower value 0.984 | locus YBR009C, strain hhf1, stronger effect = lower value 0.972 | locus YBR021W, strain FUR4, stronger effect = lower value 0.991 | locus YBR023C, strain chs3, stronger effect = lower value 0.981 | locus YBR171W, strain sec66, stronger effect = lower value 0.98 | locus YBR229C, strain ROT2, stronger effect = lower value 0.995 | locus YBR231C, strain swc5, stronger effect = lower value 0.974 | locus YBR279W, strain paf1, stronger effect = lower value 0.978 | locus YCL011C, strain gbp2, stronger effect = lower value 0.984 | locus YCL016C, strain dcc1, stronger effect = lower value 0.983 | locus YCL029C, strain bik1, stronger effect = lower value 1.01 | locus YCL061C, strain MRC1, stronger effect = lower value 0.989 | locus YCL069W, strain vba3, stronger effect = lower value 0.979 | locus YCR088W, strain abp1, stronger effect = lower value 0.977 | locus YDL005C, strain med2, stronger effect = lower value 0.952 | locus YDL035C, strain GPR1, stronger effect = lower value 0.999 | locus YDL040C, strain nat1, stronger effect = lower value 0.982 | locus YDL074C, strain BRE1, stronger effect = lower value 0.999 | locus YDL101C, strain DUN1, stronger effect = lower value 0.999 | locus YDL185W, strain tfp1, stronger effect = lower value 1.02 | locus YDL192W, strain arf1, stronger effect = lower value 1.01 | locus YDR001C, strain nth1, stronger effect = lower value 0.962 | locus YDR069C, strain doa4, stronger effect = lower value 0.957 | locus YDR101C, strain arx1, stronger effect = lower value 1.01 | locus YDR137W, strain rgp1, stronger effect = lower value 0.938 | locus YDR150W, strain NUM1, stronger effect = lower value 0.98 | locus YDR159W, strain sac3, stronger effect = lower value 0.936 | locus YDR162C, strain NBP2, stronger effect = lower value 1.01 | locus YDR195W, strain ref2 0.937 | locus YDR297W, strain sur2, stronger effect = lower value 0.965 | locus YDR318W, strain mcm21, stronger effect = lower value 1.02 | locus YDR334W, strain swr1, stronger effect = lower value 0.966 | locus YDR335W, strain msn5, stronger effect = lower value 0.967 | locus YDR388W, stronger effect = lower value 1 | locus YDR392W, strain spt3, stronger effect = lower value 0.97 | locus YDR502C, strain sam2, stronger effect = lower value 1 | locus YEL003W, strain gim4, stronger effect = lower value 0.975 | locus YEL037C, strain rad23, stronger effect = lower value 0.976 | locus YEL061C, strain CIN8 (second series), stronger effect = lower value 0.966 | locus YEL061C, strain CIN8, stronger effect = lower value 1.05 | locus YER015W, strain faa2, stronger effect = lower value 0.985 | locus YER016W, strain bim1, stronger effect = lower value 0.967 | locus YER110C, stronger effect = lower value 1.02 | locus YER111C, strain swi4, stronger effect = lower value 0.988 | locus YER155C, strain BEM2 (second series), stronger effect = lower value 0.955 | locus YER155C, strain BEM2, stronger effect = lower value 1 | locus YER167W, strain BCK2, stronger effect = lower value 1 | locus YFR010W, strain ubp6, stronger effect = lower value 0.965 | locus YGL078C, strain dbp3, stronger effect = lower value 1.02 | locus YGL086W, strain mad1, stronger effect = lower value 1.02 | locus YGL167C, strain pmr1, stronger effect = lower value 0.963 | locus YGL173C, strain kem1, stronger effect = lower value 0.961 | locus YGL227W, strain vid30, stronger effect = lower value 0.986 | locus YGL240W, strain doc1, stronger effect = lower value 0.97 | locus YGL248W, strain PDE1, stronger effect = lower value 1.01 | locus YGL253W, strain hxk2, stronger effect = lower value 0.972 | locus YGR135W, strain pre9, stronger effect = lower value 1.01 | locus YGR252W, strain gcn5, stronger effect = lower value 1.02 | locus YHR013C, strain ard1, stronger effect = lower value 0.939 | locus YHR027C, strain rpn1, stronger effect = lower value 0.967 | locus YHR030C, strain SLT2, stronger effect = lower value 1.01 and 0.963 | locus YHR079C, strain IRE1 (second series), stronger effect = lower value 1.01 | locus YHR079C, strain IRE1, stronger effect = lower value 0.973 | locus YHR094C, strain hxt1, stronger effect = lower value 1.01 | locus YHR129C, strain ARP1, stronger effect = lower value 1 | locus YHR142W, strain chs7, stronger effect = lower value 0.986 | locus YHR200W, strain rpn10, stronger effect = lower value 0.993 | locus YIL066C, strain RNR3, stronger effect = lower value 0.997 | locus YIL073C, strain SPO22, stronger effect = lower value 1.06 | locus YIL125W, strain kgd1, stronger effect = lower value 1.01 | locus YIR030C, strain dcg1, stronger effect = lower value 1.01 | locus YJL092W, strain hpr5, stronger effect = lower value 0.975 | locus YJL095W, strain BCK1 (second series), stronger effect = lower value 0.956 | locus YJL095W, strain BCK1, stronger effect = lower value 1.01 and 0.974 | locus YJL115W, strain asf1, stronger effect = lower value 0.937 | locus YJL129C, strain trk1, stronger effect = lower value 0.963 | locus YJL134W, strain LCB3, stronger effect = lower value 1.01 | locus YJL154C, strain vps35, stronger effect = lower value 0.973 | locus YJL164C, strain tpk1, stronger effect = lower value 0.972 | locus YJL166W, strain qcr8, stronger effect = lower value 0.97 | locus YJL168C, strain set2, stronger effect = lower value 1.01 | locus YJL187C, strain SWE1 (second series), stronger effect = lower value 1

Reference: PubChem BioAssay AID1159580 (chemical genetic matrix, 2015)
